Over roughly 33,000 sequences, “E-score (-0.5 to 0.5)” has its median near -0.016; the highest 2% begin near 0.32. Only a selection was taken, and the highest values are over-represented in it overall.
target: T1, Stp1 (UniProt B3LFK1); assay: PBM E-score (8-mer binding enrichment) (E-score (-0.5 to 0.5)); higher = stronger / more preferred TF binding; conditions: protein concentration: 200 nM; construct: GST-full length
T1 sequence: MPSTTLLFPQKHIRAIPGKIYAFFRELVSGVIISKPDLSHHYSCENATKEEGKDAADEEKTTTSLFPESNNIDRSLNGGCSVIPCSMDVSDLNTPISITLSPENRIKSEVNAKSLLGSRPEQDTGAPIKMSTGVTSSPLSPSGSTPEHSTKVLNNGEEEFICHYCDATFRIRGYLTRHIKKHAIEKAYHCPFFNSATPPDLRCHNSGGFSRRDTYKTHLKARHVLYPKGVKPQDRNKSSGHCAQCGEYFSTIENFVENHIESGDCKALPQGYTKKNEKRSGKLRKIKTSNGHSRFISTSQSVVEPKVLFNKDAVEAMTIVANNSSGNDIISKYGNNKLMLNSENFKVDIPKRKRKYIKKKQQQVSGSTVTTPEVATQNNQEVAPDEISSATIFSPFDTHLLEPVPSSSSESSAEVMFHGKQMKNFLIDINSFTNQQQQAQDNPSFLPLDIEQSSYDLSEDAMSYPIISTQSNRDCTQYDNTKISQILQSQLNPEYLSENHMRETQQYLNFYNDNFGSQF
How it was run: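 Masliner-normalised scans of fluorescent anti-GST signal were the basis for scoring. That signal came from GST-tagged yeast transcription factors applied at about 100-200 nM to double-stranded universal all-10-mer Agilent arrays on fresh or once-stripped slides. Each ungapped eight-base word, pooled with its reverse complement, received an E-score from the Universal PBM Analysis Suite.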

Sequence | PBM E-score
ACTTAAAT | 0.0505
GTTGAATA | 0.0719
CCCTACAG | -0.178
CAATGCCG | 0.374
AGCCGAAC | -0.0533
CCCTCGTA | -0.0643
ACCTAGAT | -0.159
GCTTCGCC | -0.0679
AATACGGT | 0.0778
CCCGGCCG | -0.152
ATGCCGAG | 0.31
ATACTGGC | -0.284
AGCCGCGG | 0.376
GATAAGGC | 0.216
ACGGCAGC | 0.406
ACCACTAT | -0.127
ACACGGAC | 0.217
ACTGGCTC | -0.267
ATGGCGCA | 0.0846
AGCCTTGC | 0.325
CGCGAGGA | -0.0281
AAGGAGCT | -0.235
TCCGTAGA | 0.0858
GGGCCTGA | -0.296
ACCGGCAC | 0.301

Sequence | PBM E-score
CCGACTTA | 0.0516
CAAATTGC | 0.115
AGCACCAC | -0.134
TACGGCTA | 0.349
GCTTGAAC | 0.111
CGCCTTGA | 0.0844
CATGTAGG | -0.00116
GCACGTGC | 0.352
CATCACTC | -0.0239
GAGCTCTA | -0.101
GAAGTGTC | -0.0596
ACTTATCC | -0.0589
CTACCGCA | 0.0499
CTTCAAGC | 0.0107
CACGGCCA | 0.34
TCCGAAAA | -0.159
CTCACGGA | 0.0462
AAGCTCAA | -0.135
AGTGCCAC | 0.242
ACAGTCGA | -0.262
ATTCGCCG | 0.328
TAAATCAA | 0.0833
CCGGCTCA | 0.0597
AACGCCTA | 0.0856
GAGACGAC | -0.104

Sequence | PBM E-score
TAGGCGCA | 0.155
AGTAGCTA | -0.16
AGCGGCGA | 0.386
ATCTAGCG | -0.0611
AGAGTACA | 0.04
ACAGGGTA | -0.125
CCGCCGGC | 0.165
CCTCGGGA | -0.121
CATGCGGA | 0.156
AGCAGGCT | -0.098
CCAACGGC | 0.316
CCGGCAGC | -0.063
AATGCCGT | 0.485
ACCGCTCA | 0.0634
CCAGGTGC | -0.187
CGGCGGCC | 0.214
ACTCGATC | -0.0856
ACACCGTA | -0.0212
AGGGCTAT | -0.325
AAGCCGCG | 0.418
AAACCTCA | -0.0665
AACGATTG | 0.0458
GTACGGTA | 0.147
ATCCGTCA | -0.0596
GACACGCC | 0.105

Sequence | PBM E-score
GGATTGAA | -0.0161
GCCGCACA | 0.452
GGGCCGTA | 0.369
CACGCCGC | 0.417
CAGAGTCG | -0.204
AGTGCGGG | -0.0896
CGTGCCAC | 0.232
AACCAAAG | 0.0816
CGAGGCCA | -0.178
AAACTCGG | -0.0615
GACGGCGC | 0.451
AATGCGGC | 0.435
ACCAGATG | -0.146
GGCAAGAA | 0.22
AGAGGGCG | 0.307
AGGCGCGC | 0.308
CGGCAGCC | 0.216
ACGAGGAT | -0.102
GAAAGGCA | 0.376
CGCCGGCG | 0.312
CCAGTGAA | -0.0703
AGCGGCTC | 0.388
AAGCGAGC | 0.0162
AGTTGAGA | -0.0601
CGGAGCCG | 0.302

Sequence | PBM E-score
GGCGGCGA | 0.276
CCGCCCCG | 0.273
GAAAGACC | -0.321
AAAAGGCA | 0.359
ACGGCGGC | 0.445
ATCCTAGC | -0.102
ACCTGTAA | 0.00569
ACATGTAT | 0.0569
AAGACGCT | -0.13
GGCAAAAC | 0.254
CAAACGGC | 0.459
GGAGCACC | -0.188
CAATACGG | 0.32
CCACGCCC | -0.188
AGCGCGAC | -0.149
CCGCACCA | 0.237
CAGTGCCA | -0.0624
CGCCGTCA | 0.216
GCCGTAAA | 0.369
ACCGGCTG | -0.0577
GCTATCCA | -0.0017
CTAAGTAG | 0.0172
CTCTTACC | 0.201
CAGGAGCC | -0.0638
CTGCGGTA | 0.0752

Sequence | PBM E-score
GCTTGGAA | -0.00205
AGGCGCAT | 0.241
ACGGCCAC | 0.3
CGGCGCTC | 0.427
ACGCGGCC | 0.326
CTGCTGCA | -0.169
CAGACGGC | 0.42
CCTACGCC | -0.0289
GCTCAGCC | -0.123
ACCACGGA | -0.0752
GCCTCACC | 0.327
AGAACGCT | -0.11
AGTCGCGC | 0.0334
AAGGCATC | 0.292
GCCGAGGA | 0.0308
CCCGCTTA | 0.0273
ATGGCAAC | 0.289
CGCCTTGC | 0.35
CTGCGCTA | -0.221
AAGCCGGG | -0.211
GGGCACAC | -0.098
ACGGCTCA | 0.403
CACGGTAC | 0.0963
CCGTGGGA | 0.047
ATCGGCGA | 0.0557

Sequence | PBM E-score
ATGGCTTG | -0.0553
CTTGATCC | 0.0811
AGGCATAG | 0.15
AACATAGG | 0.0786
AACTTGGA | 0.0205
AGTTGACC | -0.0773
CCGCCGTC | 0.255
ATGCCTTA | 0.236
AGCGCAGA | -0.0529
AGGCACCT | 0.135
CGCGCCTC | 0.377
CCAAGACA | -0.137
GACGCGCA | -0.105
ATCGGCAT | 0.238
AGCCTGCG | -0.245
ATTTTGAA | 0.277
CGGTTATC | -0.0601
TACGGCAA | 0.449
ACACGCCA | 0.0386
AGATGCAA | -0.0126
GAGTACTA | 0.051
AGATAGAG | -0.0214
ATGGAAAC | -0.0997
CGTGCGAC | 0.0732
ACAAGGCG | 0.38

— the supplement of paper PMC3334620
